The values below come from the supplement of paper PMC12067926.

This test deals with Pseudomonas 6 (Pseudomonas sp.). The test is described as follows: relative growth (AUC of 72 h growth curve relative to DMSO control, dAUC) (ratio); higher = more growth (less inhibition), active = hit call of the paper. The note with it: 20 µM. Summed up:
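Each chemical was tested at 20 µM (1% DMSO) in 96-well plates seeded with a 1:100 dilution of cultures grown to carrying capacity in Luria–Bertani medium. These were isolates from Icelandic stream sediments and Silwood Park soil, as well as whole sediment communities. A plate reader took A600 readings hourly over 72 h, and three biological replicates were averaged. Relative growth (dAUC) is the spline-integrated area under the growth curve relative to the mean of the DMSO controls.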
In the case of `CNC(=O)CSP(=S)(OC)OC`, the relative growth was 1.19 (inactive).

For `N#CCNC(=O)c1cnccc1C(F)(F)F`, the relative growth was 1.07 (inactive).

For the compound `COP(=O)(OC)OC=C(Cl)Cl`, the relative growth is 0.982 (inactive).

With `CCc1cc(C)cc(CC)c1-c1c(OC(=O)C(C)(C)C)n2n(c1=O)CCOCC2`, the relative growth is 1.02 (inactive).

Regarding `CCOc1ccc(C(C)(C)COCc2cccc(Oc3ccccc3)c2)cc1`, the relative growth is 1.02 (inactive).

As to `COc1ncc(F)c2nc(S(=O)(=O)Nc3c(F)cccc3F)nn12`, the relative growth is 0.99 (inactive).

With `O=[N+]([O-])c1cc(C(F)(F)F)c(Cl)c([N+](=O)[O-])c1Nc1ncc(C(F)(F)F)cc1Cl`, the relative growth was 0.258 (active).

As for `COP(=S)(OC)Oc1ccc(SC)c(C)c1`, the relative growth is 1.01 (inactive).

As for `CCCCCCCCCCCCNC(=N)N`, the relative growth is 0.922 (inactive).

In the case of `CC(C)NC(=O)N1CC(=O)N(c2cc(Cl)cc(Cl)c2)C1=O`, the relative growth was 0.864 (inactive).

Turning to `CCCCOC(=O)[C@H](C)Oc1ccc(Oc2ccc(C#N)cc2F)cc1`, the relative growth was 1.17 (inactive).

Consider `CCc1cccc(C)c1N(C(=O)CCl)[C@@H](C)COC`, for which the relative growth is 1.13 (inactive).

In the case of `CC(C1CC1)C(O)(Cn1cncn1)c1ccc(Cl)cc1` (stereo not drawn), the relative growth is 1.03 (inactive).

For the compound `CC(COc1ccc(Oc2ccccc2)cc1)Oc1ccccn1` (stereo not drawn), the relative growth is 1.08 (inactive).

Turning to `CCNc1nc(Cl)nc(NC(C)C)n1`, the relative growth was 0.945 (inactive).

As for `N#C/N=C1\SCCN1Cc1ccc(Cl)nc1`, the relative growth was 1 (inactive).

For `CCCC1COC(Cn2cncn2)(c2ccc(Cl)cc2Cl)O1` (stereo not drawn), the relative growth is 1.02 (inactive).

Turning to `COc1cc(C)c(C(=O)c2c(OC)ccc(Br)c2C)c(OC)c1OC`, the relative growth is 0.939 (inactive).
